# Source: PubChem BioAssay
# Active and inactive are the calls of the source. Unless noted, the rule behind the calls is not given here.
# Tests used:
# [1] = HepG2 liver cancer cell viability effects, profiling panel, resazurin fluorescence, 24 h, PK04 Diversity Set (AID 1172); conditions: higher = more signal
# [2] = basal S. cerevisiae growth modulation, no modifier, primary screen, OD600, strain BY4716, 24 h, basal condition (AID 1173); conditions: OD600, 24 h, higher = more signal, called active from +8 up or from −8 down
# [3] = MM1S myeloma cell viability, profiling panel, resazurin fluorescence, basal, 24 h, PK04 Diversity Set (AID 1174); conditions: higher = more signal, called active from +8 up or from −8 down;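 note: MM1S multiple myeloma cell line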
# [4] = target: Dihydroorotate dehydrogenase (quinone), mitochondrial (Plasmodium falciparum (isolate 3D7)) (UniProt Q08210); test: PfDHODH enzyme inhibitors, primary screen, biochemical, C-terminal His tag, absorbance 600 nm (AID 1175); conditions: DCIP absorbance 600 nm, higher = more signal, called active from +8 up or from −8 down;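 note: recombinant parasite enzyme with a five histidine tag at its C terminus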
# [5] = P. aeruginosa biofilm formation inhibitors, primary screen, strain PAO1, LB-PBS medium, absorbance 600 nm (AID 1176); conditions: P. aeruginosa PAO1 growth/biofilm, A600, 12 h; higher = more signal
# [6] = S. cerevisiae RM11-1a growth modifiers, primary screen, strain RM11-1a, OD600, basal, 24 h (AID 1177); conditions: OD600, 24 h, higher = more signal, called active from +8 up or from −8 down;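 note: cultures grown under basal conditions with no added stressor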
# [7] = E. coli acrAB mutant growth effects, primary screen, E. coli filamentation inducers, strain DRC39, OD650, 24 h (AID 1178); conditions: higher = more signal, called active from +8 up or from −8 down;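 note: growth measured as culture turbidity by optical density at 650 nm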
# [8] = E. coli acrAB mutant growth effects, primary screen, E. coli filamentation inducers, strain DRC39, OD650, 48 h (AID 1179);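 note: screen aims at cell division blockers that make cells filament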; conditions: E. coli DRC39 delta-acrAB growth, higher = more signal, called active from +8 up or from −8 down
# [9] = RPMI8226 myeloma cell viability, profiling panel, resazurin fluorescence, basal, 24 h, PK04 Diversity Set (AID 1180); conditions: higher = more signal;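 note: RPMI8826 multiple myeloma cell line at 5000 cells per well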
# [10] = target: E3 ubiquitin-protein ligase XIAP (Homo sapiens) (UniProt P98170); test: XIAP binders, primary screen, biophysical, small-molecule microarray, fluorescence 635 nm (AID 1181); conditions: small-molecule microarray binding, higher = more signal;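 note: score merges 667 nm emission and signal to noise over triplicate slides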
# [11] = test system: XIP peptide (Xip251-270) binding; test: small-molecule binders of XIP peptide, primary screen, biochemical, small-molecule microarray, fluorescence 635/667 nm, 0.1 µg/mL protein (AID 1182); conditions: fluorescent protein binding, 635 nm, higher = more signal, called active from +8 up or from −8 down
# XIP peptide (Xip251-270) = test: small-molecule binders of XIP peptide, primary screen, biochemical, small-molecule microarray, fluorescence 635/667 nm, 0.5 µg/mL protein (AID 1183); conditions: small-molecule microarray binding, fluorescence 635 nm; higher = more signal
# [12] = Plasmodium falciparum growth inhibition, primary screen, strain 3D7, DAPI fluorescence, 100 nL (AID 1184);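 note: parasites grown inside human red blood cells in medium with human serum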; conditions: P. falciparum 3D7 growth, 3 d, higher = more signal
# [13] = target: Homeobox protein Hox-A13 (Mus musculus) (UniProt Q62424); test: inhibitors of HoxA13-DNA binding, primary screen, biochemical, fluorescence polarization, labeled oligonucleotide (AID 1185); conditions: 15 min, higher = more signal, called active from +8 up or from −8 down
# [14] = inhibitors of hydroxyurea-induced Chk1 phosphorylation, primary screen, imaging, HeLa, phospho-Chk1 antibody, percent positive cells (AID 1186); conditions: hydroxyurea-induced phospho-Chk1 immunofluorescence imaging, higher = more signal
# [15] = inhibitors of hydroxyurea-induced Chk1 phosphorylation, primary screen, imaging, HeLa, phospho-Chk1 nuclear intensity (AID 1187); conditions: hydroxyurea-induced phospho-Chk1 immunofluorescence imaging, higher = more signal
# Chain of Homeobox protein Hox-A13 (Mus musculus) (Q62424 whole entry, looked up): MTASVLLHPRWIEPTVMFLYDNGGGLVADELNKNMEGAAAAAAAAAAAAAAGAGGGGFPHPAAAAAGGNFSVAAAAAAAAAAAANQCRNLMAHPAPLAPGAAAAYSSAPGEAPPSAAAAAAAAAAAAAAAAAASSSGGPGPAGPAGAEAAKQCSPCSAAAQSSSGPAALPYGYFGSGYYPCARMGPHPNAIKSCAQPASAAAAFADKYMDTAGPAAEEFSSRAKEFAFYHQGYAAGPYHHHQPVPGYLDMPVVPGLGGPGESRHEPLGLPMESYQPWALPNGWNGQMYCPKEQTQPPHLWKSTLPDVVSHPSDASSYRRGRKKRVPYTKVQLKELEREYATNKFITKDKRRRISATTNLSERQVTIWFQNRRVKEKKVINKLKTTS
# Chain of Dihydroorotate dehydrogenase (quinone), mitochondrial (Plasmodium falciparum (isolate 3D7)) (Q08210 whole entry, looked up): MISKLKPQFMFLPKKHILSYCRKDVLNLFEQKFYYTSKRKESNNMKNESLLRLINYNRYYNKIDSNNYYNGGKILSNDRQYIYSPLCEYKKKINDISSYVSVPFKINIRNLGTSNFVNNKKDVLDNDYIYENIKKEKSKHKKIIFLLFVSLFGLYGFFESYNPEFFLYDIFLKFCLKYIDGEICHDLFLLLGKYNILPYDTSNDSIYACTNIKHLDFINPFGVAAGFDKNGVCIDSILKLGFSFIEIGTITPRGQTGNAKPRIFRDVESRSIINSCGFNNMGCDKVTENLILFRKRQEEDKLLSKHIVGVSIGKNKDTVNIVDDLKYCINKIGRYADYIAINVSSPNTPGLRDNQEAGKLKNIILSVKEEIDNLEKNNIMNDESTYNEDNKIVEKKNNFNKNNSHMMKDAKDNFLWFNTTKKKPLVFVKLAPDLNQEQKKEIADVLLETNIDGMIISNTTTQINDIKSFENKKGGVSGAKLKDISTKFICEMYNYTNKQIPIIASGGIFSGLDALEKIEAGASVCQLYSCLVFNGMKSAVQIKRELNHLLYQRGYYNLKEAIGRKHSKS
# Chain of E3 ubiquitin-protein ligase XIAP (Homo sapiens) (P98170 whole entry, looked up): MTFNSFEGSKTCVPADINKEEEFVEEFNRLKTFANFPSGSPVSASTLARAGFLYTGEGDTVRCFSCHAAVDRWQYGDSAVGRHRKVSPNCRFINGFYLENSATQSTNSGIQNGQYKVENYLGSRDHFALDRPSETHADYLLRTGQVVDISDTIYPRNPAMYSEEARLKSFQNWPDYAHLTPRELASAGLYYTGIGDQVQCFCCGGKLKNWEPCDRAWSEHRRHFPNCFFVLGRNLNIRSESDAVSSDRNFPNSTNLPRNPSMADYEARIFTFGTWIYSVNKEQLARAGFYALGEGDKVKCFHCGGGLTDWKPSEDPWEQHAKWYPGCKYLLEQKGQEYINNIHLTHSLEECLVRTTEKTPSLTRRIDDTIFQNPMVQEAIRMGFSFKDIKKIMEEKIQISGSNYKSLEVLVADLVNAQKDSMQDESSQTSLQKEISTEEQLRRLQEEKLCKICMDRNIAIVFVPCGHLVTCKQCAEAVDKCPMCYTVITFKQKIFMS
SMILES,z-score [1],z-score [2],z-score [3],composite z-score [4],z-score [5],z-score [6],z-score [7],z-score [8],z-score [9],composite z-score [10],composite z-score [11],composite z-score (XIP peptide (Xip251-270)),z-score [12],z-score [13],z-score [14],z-score [15]
CCCC[C@@H](O)C1=C(C)C[C@H]2C(=O)N(Cc3ccccc3)C(=O)[C@H]2[C@H]1CO,-0.31,-3.87 (inactive),-0.327 (inactive),-2.65 (inactive),0.27 (inactive),0.161 (inactive),0.11 (inactive),0.183 (inactive),-0.287,-0.0911,-0.38 (inactive),0.576,-0.224,-3.33 (inactive),0.391 (inactive),0.984 (inactive)
COCCOC(=O)N1C(=O)[C@@]2(c3cc(C#CC4(O)CCCCCC4)ccc31)[C@H](c1ccc(OCCO)cc1)N1[C@H](c3ccccc3)[C@H](c3ccccc3)OC(=O)[C@H]1[C@@H]2C(=O)NC[C@H](O)c1ccccc1,-0.259,0.685 (inactive),-0.596 (inactive),1.74 (inactive),1.91 (inactive),2.62 (inactive),0.393 (inactive),0.0869 (inactive),0.406,-0.16,0.437 (inactive),0.723,-2.27,2.7 (inactive),0.0412 (inactive),0.0764 (inactive)
Cc1ccc(C2CC=C(C(=O)O)CN2S(=O)(=O)c2ccc(C)cc2)cc1 (configuration not stated),-0.719,-0.0489 (inactive),-0.955 (inactive),1.23 (inactive),0.396 (inactive),0.603 (inactive),-0.799 (inactive),-1.52 (inactive),-1.54,-0.102,0.911 (inactive),0.912,-1.2,-4.53 (inactive),-0.185 (inactive),-0.999 (inactive)
C=CCOC(=O)[C@H]1[C@@H]2C(=O)O[C@@H](c3ccccc3)[C@@H](c3ccccc3)N2[C@@H](c2ccc(OCCOC(=O)[C@H]3C[C@H]4C(=O)N[C@@H](Cc5ccccc5)C(=O)N4[C@H]3c3ccc(O)cc3)cc2)[C@]12C(=O)Nc1ccccc12,0.696,1.32 (inactive),1.17 (inactive),-0.869 (inactive),2.64 (inactive),1.71 (inactive),-0.38 (inactive),0.124 (inactive),1.74,0.0015,2.32 (inactive),0.823,-1.62,1.08 (inactive),0.464 (inactive),0.685 (inactive)
CO[C@H]1O[C@H](CO)[C@@H](OC(=O)Nc2ccc3c(c2)OCO3)[C@H](OC(=O)Nc2ccccc2-c2ccccc2)[C@@H]1OC(=O)Nc1ccccc1-c1ccccc1,-0.659,1.42 (inactive),-0.443 (inactive),0.237 (inactive),1.14 (inactive),2.33 (inactive),-0.243 (inactive),-0.0545 (inactive),-0.427,0.28,1.03 (inactive),0.561,-2.6,-2.64 (inactive),-0.313 (inactive),-0.199 (inactive)
COC(=O)C1(C)C=C2C(=C(c3ccccc3)C(=O)C2C)CN1 (configuration not stated),-1.44,0.558 (inactive),-1.71 (inactive),-0.784 (inactive),1.38 (inactive),0.376 (inactive),-0.632 (inactive),-0.348 (inactive),-2.05,0.359,-0.21 (inactive),0.923,-0.0619,-7.29 (inactive),0.74 (inactive),0.84 (inactive)
COCCOC(=O)N1C(=O)[C@@]2(c3cc(C#CC4(O)CCCCCC4)ccc31)[C@H](C(=O)N1CCN(c3ncccn3)CC1)[C@H]1C(=O)O[C@H](c3ccccc3)[C@H](c3ccccc3)N1[C@@H]2c1ccc(OCCO)cc1,-0.324,1.44 (inactive),0.712 (inactive),-0.0915 (inactive),2.53 (inactive),2.98 (inactive),-0.446 (inactive),0.293 (inactive),0.928,-0.0749,-0.128 (inactive),0.835,-2.34,0.821 (inactive),0.124 (inactive),0.204 (inactive)
NCCCCCNC(=O)[C@@H]1C[C@@H]2C(=O)N3CCC[C@H]3C(=O)N2[C@@H]1c1cccc(OCCO)c1,0.0359,-0.582 (inactive),0.199 (inactive),-0.801 (inactive),-0.226 (inactive),-0.914 (inactive),0.0544 (inactive),-0.109 (inactive),-0.0506,0.522,0.536 (inactive),-0.0496,0.398,-3.71 (inactive),0.0592 (inactive),0.182 (inactive)
COCCCNC(=O)[C@@]1(C)c2ccccc2C(=O)N(Cc2ccc(OC(F)(F)F)cc2)[C@H]1c1ccc(CO)cc1,-0.576,-0.0763 (inactive),-0.741 (inactive),-0.617 (inactive),0.431 (inactive),-0.419 (inactive),0.434 (inactive),1.17 (inactive),-0.661,-0.148,0.111 (inactive),0.187,-0.313,-2.89 (inactive),-0.143 (inactive),-0.339 (inactive)
CCN(CC)c1ccc(N2CC=CC34O[C@@H]5/C=C\CCC(C)OC(=O)C5[C@H]3C(=O)N(CCCO)[C@@H]4C2=O)cc1 (some centres not stated),-0.649,1.09 (inactive),0.267 (inactive),0.424 (inactive),-0.745 (inactive),1.21 (inactive),0.692 (inactive),0.562 (inactive),0.47,-0.0243,0.217 (inactive),0.974,-0.0779,-6.38 (inactive),0.0745 (inactive),-0.0024 (inactive)
C/C=C\[C@@H](NCc1ccccc1Br)[C@@H](O)Cc1ccccc1,-0.391,-9.3 (active),-0.393 (inactive),-2.11 (inactive),-1.61 (inactive),-0.572 (inactive),-0.179 (inactive),-1.18 (inactive),-0.645,0.0785,-0.0971 (inactive),0.0819,-1.64,-1.47 (inactive),0.0731 (inactive),0.35 (inactive)
C#C[C@@H](CC)O[Si](C#Cc1ccc(Oc2ccccc2)cc1)(C(C)C)C(C)C,-0.543,-0.87 (inactive),-0.613 (inactive),-0.661 (inactive),0.833 (inactive),0.898 (inactive),-0.568 (inactive),-0.416 (inactive),-1.1,-0.0562,0.0878 (inactive),-0.102,-0.968,-0.279 (inactive),0.169 (inactive),-0.0725 (inactive)
Cc1ccc(S[C@]2(C(=O)O)CC(=O)N(Cc3ccccc3)[C@@H]2c2ccc(CO)cc2I)cc1,-0.201,-3.44 (inactive),-2.14 (inactive),-0.975 (inactive),0.649 (inactive),-1.44 (inactive),-0.256 (inactive),-0.246 (inactive),-1.26,-0.287,0.233 (inactive),0.564,-0.58,-2.92 (inactive),-0.123 (inactive),-0.134 (inactive)
CN1C(=O)C2C=CC(C(O)c3ccc(Br)cc3)N(N(c3ccccc3)c3ccccc3)C2C1=O (configuration not stated),-0.456,0.431 (inactive),-1.19 (inactive),1.02 (inactive),1.01 (inactive),1.32 (inactive),-0.499 (inactive),-0.283 (inactive),-0.629,-0.0255,0.654 (inactive),0.266,-0.233,-0.704 (inactive),0.63 (inactive),0.0215 (inactive)
COC(=O)C1=CCC(c2cccc(Cl)c2)O1 (configuration not stated),-0.0749,-3.58 (inactive),-0.232 (inactive),-0.861 (inactive),0.216 (inactive),-0.695 (inactive),-0.0684 (inactive),-0.0113 (inactive),-0.646,-0.0962,-0.0103 (inactive),0.45,-0.539,-0.451 (inactive),0.456 (inactive),0.498 (inactive)
CN(C)CCCNC(=O)[C@@H]1c2ccccc2C(=O)N(Cc2cc(F)cc(C(F)(F)F)c2)[C@H]1c1ccc(CO)cc1,0.0356,-0.473 (inactive),-0.62 (inactive),0.0999 (inactive),0.348 (inactive),0.0333 (inactive),-0.0392 (inactive),-0.578 (inactive),-0.359,-0.0172,0.782 (inactive),-0.0306,-0.1,-3.29 (inactive),0.241 (inactive),-0.0884 (inactive)
O=C1C2C=CC(C(O)c3ccc([N+](=O)[O-])cc3)N(Nc3ccc([N+](=O)[O-])cc3)C2C(=O)N1c1ccccc1 (configuration not stated),-0.686,1.61 (inactive),-0.858 (inactive),1.2 (inactive),1.64 (inactive),1.44 (inactive),-1.3 (inactive),-1.09 (inactive),-0.823,0.23,1.39 (inactive),0.813,-0.498,-4.02 (inactive),0.822 (inactive),-0.512 (inactive)
